Assay results taken from ChEMBL document CHEMBL3988442, “University of Dundee, Small-Polar-MMV Screening Library” (2021).

What was measured:
[1] = target: T1, Aspartate--tRNA(Asp/Asn) ligase (Mycobacterium tuberculosis (strain ATCC 25618 / H37Rv)) (UniProt P9WFW3); test: Assay for Asp RNA synthetase-1 from Mycobacterium tuberculosis; type: functional; set-up: scale not given: direction of the effect not stated beside the values; settings: 30 µM; further: in the data most compounds retested in dose-response had high values
T1 sequence (whole entry): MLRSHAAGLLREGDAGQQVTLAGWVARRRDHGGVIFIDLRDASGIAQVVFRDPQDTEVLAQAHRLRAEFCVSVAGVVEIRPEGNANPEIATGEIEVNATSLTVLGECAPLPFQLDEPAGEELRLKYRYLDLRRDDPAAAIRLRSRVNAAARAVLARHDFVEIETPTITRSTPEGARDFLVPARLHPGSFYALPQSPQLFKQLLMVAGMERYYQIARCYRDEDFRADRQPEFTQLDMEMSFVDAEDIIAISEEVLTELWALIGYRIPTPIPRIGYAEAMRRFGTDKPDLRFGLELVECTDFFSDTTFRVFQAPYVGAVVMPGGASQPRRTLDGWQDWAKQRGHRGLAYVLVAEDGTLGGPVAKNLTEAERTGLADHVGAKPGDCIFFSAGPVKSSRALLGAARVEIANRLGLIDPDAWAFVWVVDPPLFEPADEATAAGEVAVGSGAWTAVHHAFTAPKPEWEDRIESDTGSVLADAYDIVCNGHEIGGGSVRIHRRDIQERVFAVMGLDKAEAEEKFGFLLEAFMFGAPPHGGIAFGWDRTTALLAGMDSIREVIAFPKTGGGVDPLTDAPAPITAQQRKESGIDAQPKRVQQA

[2] = target: Shiga toxin 2 (Escherichia coli O157:H7) (UniProt P09385+P09386); test: E. coli 0.157:H7 Shiga Toxin SOP - stx2 screening assay; type: functional; set-up: scale not given: direction of the effect not stated beside the values; settings: 30 µM

Row | Structure (SMILES) | Percent Effect [1] [%] | Percent Effect [2] [%]
1 | CCS(=O)(=O)N1CCC(c2cc3n(n2)[C@@H](C(F)(F)F)C[C@@H](C)N3)CC1 | 5.23 | 13
2 | O=C(c1cnccn1)N1CCOCC2(CCN(C3CCOCC3)C2)C1 (centres undefined) | 3.28 | -36.9
3 | CN(CCCOc1ccc(F)cc1)Cc1nc2c(cnn2C)c(=O)[nH]1 | -4.83 | 26.6
4 | Cc1cc(C)cc(OCCC(=O)N2CCOCC2c2ncon2)c1 (centres undefined) | 5.48 | 33.2
5 | Cc1n[nH]c(C)c1C1CCCN1C(=O)NCCSC(C)(C)C (centres undefined) | 3.45 | -9.79
6 | COc1ccc(CN2C[C@@H]3COC[C@]3(COc3cccnc3)C2)cc1 | -3.56 | -5.5
7 | O=C(c1cccnc1O)N(Cc1ccsc1)CC1CCCO1 (centres undefined) | -1.37 | -27.4
8 | Cc1oc(C)c(C(=O)N2CCCN(Cc3cscn3)CC2)c1C | -1.41 | 26.2
9 | Cc1nc(C)n(CC2CCCN(CCc3ccccn3)C2)n1 (centres undefined) | -0.8 | -46.3
10 | CC(C)Cc1noc(CN2CCCC(Cn3cncn3)C2)n1 (centres undefined) | -2.91 | -14.7
11 | CC(C)c1csc(C2CCCN(C(=O)c3ccc(=O)n(C)n3)C2)n1 (centres undefined) | -1.11 | -6.52
12 | CN(Cc1nnc(C2CC2)n1C)C1CCN(Cc2ccon2)C1 (centres undefined) | 12.3 | 14.2
13 | COc1ccnc(N2CCN(C(=O)CCc3nccs3)CC2)n1 | -1.19 | -2.92
14 | Cn1cc(CN2C[C@@H]3COC[C@]3(C(=O)NCc3ccccn3)C2)cn1 | 3.06 | -15
15 | O=C(O)c1cc2c(nc1O)CC(c1cccs1)CC2=O (centres undefined) | 2.79 | -19.6
16 | Cc1ccc(NC(=O)NC(C)c2nc[nH]n2)cc1 (centres undefined) | 4.39 | 5.92
17 | O=C([C@@H]1CCO[C@@H]2CCN(Cc3cccnc3)C[C@H]21)N1CCCCO1 | 6.53 | -26.6
18 | Cc1cccc(NS(=O)(=O)c2cc(C(=O)O)oc2C)c1Cl | -1.97 | 8.36
19 | CC(=O)NCCc1ccc(S(=O)(=O)N(CC(C)C)C(C)C)s1 | 7.1 | -42.2
20 | CN1CCOC(CN(C(=O)CC2CCCC2)c2nccs2)C1 (centres undefined) | 6.38 | 27.4
21 | CC(=O)N1CCCn2nc(CNS(=O)(=O)c3cc(C)cs3)cc2C1 | 1.67 | 5.82
22 | Cn1ncc2c1NC(=O)CC2c1ccc(Cl)cc1Cl (centres undefined) | 5.72 | -26.2
23 | Cn1cc(C(=O)NC2CCN(C(=O)NCC3CCSCC3)CC2)cn1 | 3.16 | -2.79
24 | COc1cc(CNC(=O)Nc2cc(C(F)(F)F)c[nH]c2=O)ccn1 | -3.59 | 25.7
25 | CC(C)c1nc(C2CCCN2CCc2ccncc2)no1 (centres undefined) | 1.61 | -7.28
26 | CCN1CCC2(CC1)CC(NC(=O)NC)c1cc(C)ccc12 (centres undefined) | -5.21 | -9.91

Row | Structure (SMILES) | Percent Effect [1] [%] | Percent Effect [2] [%]
27 | COc1ccccc1OCC(=O)NS(=O)(=O)c1ccccc1Br | 5.46 | -14.2
28 | CN(Cc1ccc(F)cc1)C(=O)NCC1(N2CCOCC2)CCSC1 (centres undefined) | -1.08 | -43.8
29 | COc1cc(CNC(=O)CNc2cc(Cl)ccc2OC)ccn1 | 3.88 | 20.6
30 | CC(C)c1cc(NC(=O)CN2CCCC2Cn2cccn2)on1 (centres undefined) | -1.29 | 29.8
31 | O=C1CCCN1Cc1ncn2c1CN(C(=O)c1cccc(F)c1)CCC2 | -3.2 | 3.75
32 | CN(Cc1cnn(C)c1)C(=O)NC1CCS(=O)(=O)C1 (centres undefined) | -2.67 | 14.6
33 | COCCC(=O)N1CCC2(CC1)CC(c1ccccc1)CN(C)C2 (centres undefined) | -3.3 | 17.5
34 | Cc1nsc(N2CCCN(c3nc(C4CC4)ns3)CC2)n1 | 0.575 | -18.6
35 | CC(C)NC(=O)C(c1ccccc1)N1CCn2c(nnc2C2CC2)C1 (centres undefined) | -1.48 | 13
36 | O=C(c1cc2cc(F)ccc2[nH]1)N1CCC(Nc2cccnn2)CC1 | -0.116 | -83.2
37 | CN(C(=O)c1cccc(C(=O)NCC(F)(F)F)c1)c1ccccc1 | -2.65 | -62.9
38 | O=C(c1ccccn1)N1CCCC(c2nccn2Cc2ccncc2)C1 (centres undefined) | 6.99 | 4.41
39 | CCOCC(=O)N1CCC(Oc2ccc(C(F)(F)F)cn2)CC1 | 2.2 | 12.5
40 | CCc1c(C)sc(NC(=O)CN2CCN(CC)CC2)c1C(=O)OC | -1.36 | -31.3
41 | c1cc2nc(C3CCN(CC4CC4)CC3)nn2cc1N1CCCC1 | -1.69 | -3.75
42 | CN(C)c1ncc(CN2CCOC(C(=O)Nc3ccccc3)C2)cn1 (centres undefined) | 6.13 | -0.28
43 | CS(=O)(=O)c1ccc(NC(=O)NCc2ccc3c(c2)CCC3)cn1 | 1.92 | -9.09
44 | Cn1ccc(C(=O)N2CCCC(Cc3cccc4ncccc34)C2)n1 (centres undefined) | -2.07 | -7.58
45 | Cc1nc(C)n(C2CCCN(C(=O)c3ccccc3C)C2)n1 (centres undefined) | 0.173 | 18.2
46 | Cc1nc2cc(C(=O)N3CCCC(n4cncn4)C3)ccc2n1C (centres undefined) | -8.92 | -28.5
47 | O=C(c1csc(-c2cccs2)n1)N1CCCC1Cn1cccn1 (centres undefined) | 3.15 | 37.2
48 | O=C1CC(c2ccncc2)C2(CCN(CCO)CC2)N1 (centres undefined) | -1.48 | -4.07
49 | O=C(CCN1CCOC(Cn2cccn2)C1)NC1CCCC1 (centres undefined) | -1.67 | -51.9
50 | COc1ccc(NC(=O)NCC(O)c2ccc(F)cc2F)c(OC)c1 (centres undefined) | 1.18 | -4.16
51 | O=C(CCc1cccc(F)c1F)N1CCN(Cc2ccco2)CC1 | 0.502 | -2.83
52 | COc1cccc(CC2CN(C3CCN(C(C)=O)CC3)CCO2)c1 (centres undefined) | -4.28 | -26

Row | Structure (SMILES) | Percent Effect [1] [%] | Percent Effect [2] [%]
53 | Cc1nccc(C(=O)N2CCCN(Cc3cnn(C(C)C)c3)CC2)n1 | -2.77 | -13.2
54 | O=C(CN1CCOC(Cn2cccn2)C1)NCCc1ccc(F)cc1 (centres undefined) | 4.34 | 12
55 | O=C(c1cc2c(s1)CCC2)N1CCCCC1Cn1cccn1 (centres undefined) | 1.25 | 11.1
56 | CN(Cc1ccsc1)C(=O)CS(=O)(=O)Cc1ccc(Cl)c(Cl)c1 | 3.95 | 41.2
57 | c1ccc(-c2nc(CN3CCc4c(ncn4C4CC4)C3)cs2)cc1 | 4.49 | -40.4
58 | Cc1c(C(=O)NC(CN2CCCC2=O)c2ccccc2)cnn1C (centres undefined) | -1.08 | 34
59 | N#Cc1ccccc1C(=O)N1C[C@H](CO)C[C@H](CN2CCCC2)C1 | -4.69 | 0.715
60 | O=C(Cc1ccc2c(c1)OCO2)N1CCN(c2cnccn2)CC1 | -3.06 | 19
61 | NCC1Cn2nnc(-c3cccc(F)c3)c2CO1 (centres undefined) | 1.16 | -69.1
62 | CN1CC(=O)N(c2cccc(F)c2)CC12CCNC2 (centres undefined) | -4.35 | -4.44
63 | CCCN(C)C(=O)c1ccc2c(c1)[nH]c(=O)n2CCOCC | -2.29 | -18.9
64 | Cc1cc(C2CCCN(CCc3ccccn3)C2)n[nH]1 (centres undefined) | -5.34 | -1.21
65 | CCc1nccn1-c1cncc(C2CCCN2Cc2ccc(F)cc2)n1 (centres undefined) | 1.57 | -28.9
66 | Cc1ccc2cc(C(=O)NCCn3nc4ccccn4c3=O)[nH]c2c1 | -5.08 | -70.8
67 | CC(C)NC(=O)C1CN(C(=O)c2ccc(F)cc2)CC12CCOCC2 (centres undefined) | 0.581 | -56
68 | CCOCC(O)CN1CCN(C(=O)CC(C)C)CC1 (centres undefined) | -2.19 | 18.6
69 | O=C(c1ccsc1)N1CCc2c(CNc3ncccn3)n[nH]c2C1 | -0.641 | -33.5
70 | CN(CC(=O)N1CCCC1c1cnn(C)c1)c1ccc(Cl)cn1 (centres undefined) | -2.16 | 29.7
71 | C[C@@H]1CN(C2(C(=O)N3CCOCC3)Cc3ccccc3C2)C[C@H](C)O1 | 0.585 | -11.4
72 | CN(CC(=O)NCc1ccccn1)CC1CCCN1c1cccnn1 (centres undefined) | -4.1 | -17.5
73 | Cc1c(F)cccc1CN1CCn2nc(CNC(=O)N(C)C)cc2C1 | 0.386 | -49.9
74 | O=C1CCCc2nccc(-c3ccccc3)c21 | 1.6 | -14.1
75 | COCCc1noc(CN(C)C(=O)c2cccc(N3CCCC3=O)c2)n1 | 3.06 | 3.89
76 | CC(=O)N(C)c1nc(CN2CCOC(Cn3cccn3)C2)cs1 (centres undefined) | 3.18 | -10.3
77 | COc1ccc(C2C3=C(COC3=O)Nc3[nH]nc(C)c32)cc1OC (centres undefined) | -2.61 | -21.4
78 | CC(C)c1cc(N2CCC(CCC(=O)NC3CC3)CC2)n2nccc2n1 | 0.32 | -4.79

Row | Structure (SMILES) | Percent Effect [1] [%] | Percent Effect [2] [%]
79 | O=C1[C@H]2CN(CC3CC3)C[C@H]2CN1Cc1cccc(F)c1 | 1.33 | -1.04
80 | Cc1ccccc1-c1cncc(C2CCN(C(C)C)CC2)n1 | -1.25 | -10.3
81 | Cn1cnc2c1CCN(Cc1csc(-c3ccsc3)n1)C2 | 3.77 | -95.3
82 | Cc1nc(CCNC(=O)C2CC(=O)N(C(C)(C)C)C2)sc1C (centres undefined) | 1.05 | -3.12
83 | COCCCNC(=O)NCc1ccc(C)cc1 | -3.8 | -59.7
84 | CCc1nnc2n1CCN(C(=O)c1cc3ccc(F)cc3nc1C)C2 | 1.79 | 8.5
85 | CCN1C(=O)CCCC12CCCN(C(=O)c1cnccn1)C2 (centres undefined) | 0.865 | -10.9
86 | CC(C)(C)NC(=O)CN1CCN(C(=O)Nc2ccc(F)cc2F)CC1 | -2.94 | -44.1
87 | c1sc(C2CCCC2)nc1CN1CCn2c(nnc2C2CC2)C1 | 3.23 | 27.9
88 | CN(C)C(C)(C)CNC(=O)C(C)(C)c1ccccc1F | -0.279 | 13.2
89 | COc1cccc2c1OCC(CNC(=O)CNC(N)=O)C2 (centres undefined) | 4.22 | 11.9
90 | Cn1nccc1C(=O)N1CCOC(Cc2cccnc2)C1 (centres undefined) | -0.485 | -23.7
91 | COCCc1noc(CNC2CCCN(c3cccnn3)C2)n1 (centres undefined) | -0.981 | -59
92 | CN(C(=O)NCc1ccncc1)C1CCN(c2ccccc2)C1=O (centres undefined) | -3.08 | -7.78
93 | O=C(c1cccc2cccnc12)N1CCCN(c2cccnn2)CC1 | -6.72 | 3.11
94 | Cc1noc(C(C)C)c1C(=O)NCc1cc(F)cc(F)c1 | -4.07 | 14.2
95 | Cn1cnnc1C1CCCN(C(=O)c2cnc3ccccc3n2)C1 (centres undefined) | -1.76 | 36.5
96 | Cc1noc(C(C)C)c1C(=O)NS(=O)(=O)c1ccc2c(c1)OCCCO2 | 2.22 | -0.248
97 | CCOCC(O)CN1CCN(C(=O)c2cccc(F)c2)CC1 (centres undefined) | 0.145 | -5.86
98 | CC(C)CN1C(=O)C2(CCN(Cc3nccs3)C2)c2ccccc21 (centres undefined) | -0.662 | -65.4
99 | CC(C)OCC(=O)N1CCCN(Cc2ccc(C#N)cc2)CC1 | -0.7 | 27.2
100 | CCOC(CC)C(=O)NCCC(=O)N1CCN(c2ccccn2)CC1 (centres undefined) | 2.61 | -11.4
101 | Cn1cccc1C(=O)Nc1cc(F)ccc1OCC1CCCO1 (centres undefined) | -6.53 | 22
102 | CN(Cc1cccnc1)CC1CCCN1c1cccnn1 (centres undefined) | 1.15 | 6
